Source: PubChem BioAssay (Tox21)
Records with an inconclusive call do not appear. Calls of active or inactive are those of the source. Unless noted, the call rests on the fitted dose curve.

Columns and labels:
[1] = Nuclear factor erythroid 2-related factor 2/antioxidant responsive element (Nrf2/ARE) small molecule agonists: qHTS cell viability counter screen in human keratinocytes (AID 1919968; active means well fitted curve in the direction sought with a large enough effect in the repeat runs; an effect the other way counts as inactive or inconclusive; further: nearly all actives have a fitted effect of over 55% in size); conditions: KeratinoSens HaCaT ARE cells viability, CellTiter-Fluor, 24 h; series mostly up to 92.4 µM
How it was run: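 Fluorescence read-out from CellTiter-Fluor after 1 h at 37 C. Wells held HaCaT-derived ARE-luciferase reporter cells (1,500/well) treated 23 h with DMSO-dissolved compounds. Run in the same wells as the luciferase agonist read.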

[2] = Nuclear factor erythroid 2-related factor 2/antioxidant responsive element (Nrf2/ARE) small molecule agonists: luciferase reporter gene qHTS assay in human keratinocytes (AID 1919969); conditions: KeratinoSens HaCaT ARE-luciferase, luminescence, 24 h; series mostly up to 92.4 µM; further: nearly all actives have a fitted effect of over 35% in size; further: potency means the concentration at half of the fitted maximal effect
[3] = biological target: Gonadotropin-releasing hormone receptor (Homo sapiens) (UniProt P30968); assay: Human gonadotropin-releasing hormone receptor (GnRHR) small molecule agonists, calcium flux assay in GnRHR-HEK293 cells (AID 1920063); conditions: calcium flux fluorescence, agonist mode; series mostly up to 57.6 µM; further: nearly all actives have a fitted effect of over 35% in size
Sequence of Gonadotropin-releasing hormone receptor (Homo sapiens) (P30968 whole entry, looked up): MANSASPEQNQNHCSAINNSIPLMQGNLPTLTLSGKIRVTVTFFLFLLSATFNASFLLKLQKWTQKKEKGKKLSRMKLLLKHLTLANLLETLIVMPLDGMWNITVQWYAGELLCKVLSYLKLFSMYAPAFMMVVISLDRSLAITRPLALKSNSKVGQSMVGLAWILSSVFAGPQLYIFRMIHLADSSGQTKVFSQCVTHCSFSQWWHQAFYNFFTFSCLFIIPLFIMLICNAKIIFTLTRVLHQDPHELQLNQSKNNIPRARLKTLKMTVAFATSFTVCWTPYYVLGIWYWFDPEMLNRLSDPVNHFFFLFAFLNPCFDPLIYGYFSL
How it was run: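 Calcium-dye fluorescence, Ex/Em=480/540, recorded every 1 sec over 3 min after compound addition to GnRHR-HEK293 cells. Cells had been seeded 18 hours earlier and dye-loaded for 1 hour at 37 C. Fifteen concentrations, triplicates.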

[4] = biological target: KiSS-1 receptor (Homo sapiens) (UniProt Q969F8); assay: Human kisspeptin (KISS1R) small molecule agonists, calcium flux assay in KISS1R-HEK293 cells (AID 1920064; active means well fitted curve in the direction sought with a large enough effect in the repeat runs; an effect the other way counts as inactive or inconclusive); conditions: KISS1R-HEK293, calcium flux fluorescence, agonist; series mostly up to 76.8 µM
Sequence of KiSS-1 receptor (Homo sapiens) (Q969F8 whole entry, looked up): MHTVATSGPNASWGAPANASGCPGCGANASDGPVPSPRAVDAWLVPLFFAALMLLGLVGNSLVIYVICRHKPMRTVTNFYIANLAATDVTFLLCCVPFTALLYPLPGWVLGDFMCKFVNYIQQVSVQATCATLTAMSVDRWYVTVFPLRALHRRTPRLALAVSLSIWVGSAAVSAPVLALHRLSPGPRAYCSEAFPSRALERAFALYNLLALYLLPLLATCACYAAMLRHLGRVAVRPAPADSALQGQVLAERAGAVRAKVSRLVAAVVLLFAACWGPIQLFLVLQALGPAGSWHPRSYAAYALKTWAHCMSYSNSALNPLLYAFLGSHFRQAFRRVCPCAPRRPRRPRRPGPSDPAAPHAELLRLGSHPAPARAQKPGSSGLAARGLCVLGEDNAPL
How it was run: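 Calcium flux read-out: kinetic fluorescence at Ex/Em=480/540, 1 s intervals over 3 min, after pin-tool compound addition to dye-loaded KISS1R-HEK293 cells. Fifteen concentrations, triplicates.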

[5] = G protein-coupled receptor (GPCR) small molecule agonists, calcium flux assay: HEK293 wild type cell line counter screen (AID 1920065); conditions: HEK293 WT calcium flux, fluorescence, agonist mode; series mostly up to 57.6 µM
How it was run: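 Agonist mode; 18 h seeding at 37 C, 1 h dye load at 37 C; compounds pinned from DMSO, ATP as positive control; kinetic fluorescence 480/540 nm, 3 min, 1 s reads; 15 concentrations, triplicate.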

[6] = p53 small molecule agonists, cell-based qHTS assay with human liver microsomes (AID 1963577); conditions: HCT-116 p53RE-bla with human liver microsomes, ratio, 16 h; series mostly up to 66 µM
How it was run: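 Fluorescence of the beta-lactamase reporter in p53RE-bla cells, detected with LiveBLAzer substrate (2 h, room temperature, dark), served as the read-out after 16 h compound exposure at 37 C with human liver microsomes and NADPH, each 0.5 mg/mL final.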

[7] = p53 small molecule agonists, cell-based qHTS assay with rat liver microsomes (AID 1963578); conditions: HCT-116 p53RE-bla, beta-lactamase ratio, 16 h; series mostly up to 66 µM
How it was run: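 Cells carrying a p53 response element–beta-lactamase reporter were plated and rested 5 h, then dosed with compound in DMSO plus rat liver microsomes and NADPH, each at 0.5 mg/mL final. After 16 h at 37 C, LiveBLAzer substrate was added for 2 h.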

[8] = p53 small molecule agonists, cell-based qHTS assay with human liver microsomes: qHTS cell viability counter screen (AID 1963579); conditions: p53RE-bla HCT-116 viability, ATP luminescence, 16 h, HLM; series mostly up to 66 µM; further: nearly all actives have a fitted effect of over 45% in size
How it was run: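 Cytotoxicity counter screen: p53RE-bla, 4,000 cells/well; 5 h settle, 37 C/5% CO2; cpd + HLM 0.5 mg/mL + NADPH 0.5 mg/mL (final); 16 h, 37 C; CellTiter-Glo, 30 min RT, luminescence.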

[9] = p53 small molecule agonists, cell-based qHTS assay with rat liver microsomes: qHTS cell viability counter screen (AID 1963580); conditions: p53RE-bla HCT-116 + rat microsomes, ATP viability, 16 h; series mostly up to 66 µM; further: nearly all actives have a fitted effect of over 45% in size
How it was run: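 Luminescent ATP readout (CellTiter-Glo, 30 min at room temperature) reports viability of p53RE-bla HCT-116 cells after 16 h at 37 C with test compounds under metabolic activation by rat liver microsomes and NADPH at 0.5 mg/mL final each.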

[10] = p53 small molecule agonists, cell-based qHTS assay: qHTS cell viability counter screen (AID 1963581); conditions: p53RE-bla HCT-116 viability, ATP luminescence, 16 h; series mostly up to 66 µM; further: nearly all actives have a fitted effect of over 45% in size
How it was run: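 Cytotoxicity read-out: ATP-based luminescence (CellTiter-Glo, 30 min RT) measured in the same wells as the p53 reporter assay, HCT-116 p53RE-bla cells, 16 h compound exposure at 37 C.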

[11] = p53 small molecule agonists, cell-based qHTS assay (AID 1963582; active means well fitted activation curve with a large enough effect in the signal ratio in the repeat runs, not every such curve was filed as active; the % refers to the signal ratio); conditions: HCT-116 p53RE-bla reporter, beta-lactamase FRET ratio, 16 h; series mostly up to 66 µM
How it was run: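 Fluorescence intensity read-out of a beta-lactamase reporter under a p53 response element. Cells were exposed to DMSO-dissolved compounds for 16 h at 37 C, then developed with FRET substrate for 2 h at RT.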

[12] = biological target: 5-hydroxytryptamine receptor 2A (Homo sapiens) (UniProt P28223); assay: 5-hydroxytryptamine receptor 2A (HTR2A) small molecule antagonists, cell-based qHTS assay (AID 1963586); conditions: HTR2A-CHO cells, DOI-induced calcium flux, fluorescence; series mostly up to 61.5 µM; further: nearly all actives have a fitted effect of over 45% in size
Sequence of 5-hydroxytryptamine receptor 2A (Homo sapiens) (P28223 whole entry, looked up): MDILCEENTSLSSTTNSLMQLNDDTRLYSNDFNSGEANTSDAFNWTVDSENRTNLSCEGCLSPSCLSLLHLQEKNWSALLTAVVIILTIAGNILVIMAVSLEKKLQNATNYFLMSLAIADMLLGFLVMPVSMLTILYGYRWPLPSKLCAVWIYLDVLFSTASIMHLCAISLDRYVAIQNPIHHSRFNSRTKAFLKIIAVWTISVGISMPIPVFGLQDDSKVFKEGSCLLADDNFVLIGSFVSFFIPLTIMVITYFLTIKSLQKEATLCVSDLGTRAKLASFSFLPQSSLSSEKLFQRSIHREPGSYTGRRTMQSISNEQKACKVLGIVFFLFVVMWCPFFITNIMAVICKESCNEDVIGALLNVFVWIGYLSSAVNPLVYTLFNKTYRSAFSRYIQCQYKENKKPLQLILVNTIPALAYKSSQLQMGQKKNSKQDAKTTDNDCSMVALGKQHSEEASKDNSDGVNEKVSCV
How it was run: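 CHO cells stably expressing human HTR2A were plated for 18 h at 37 C, then loaded with calcium dye for 1 h. Compounds were preincubated 5 min at room temperature before DOI (4 nM solution) was added. Kinetic fluorescence was read for 3 min.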

[13] = biological target: 5-hydroxytryptamine receptor 2A (Homo sapiens) (UniProt P28223); assay: 5-hydroxytryptamine receptor 2A (HTR2A) small molecule agonists, cell-based qHTS assay (AID 1963587); conditions: HTR2A-CHO cells, calcium flux fluorescence, agonist mode; series mostly up to 76.8 µM; further: nearly all actives have a fitted effect of over 30% in size
How it was run: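 HTR2A-CHO cells, plated 18 h at 37 C/5% CO2, dye-loaded 1 h at 37 C; compounds in DMSO added by pin tool (agonist mode). Intracellular calcium flux read as kinetic fluorescence on FDSS over 2 min at 1 s intervals.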

[14] = biological target: Muscarinic acetylcholine receptor M1 (Homo sapiens) (UniProt P11229); assay: Cholinergic receptor muscarinic 1 (CHRM1) small molecule antagonists, cell-based qHTS assay (AID 1963588); conditions: CHRM1-CHO antagonist mode, calcium flux fluorescence; series mostly up to 61.5 µM; further: nearly all actives have a fitted effect of over 40% in size; further: potency means the concentration at half of the fitted maximal effect
Sequence of Muscarinic acetylcholine receptor M1 (Homo sapiens) (P11229 whole entry, looked up): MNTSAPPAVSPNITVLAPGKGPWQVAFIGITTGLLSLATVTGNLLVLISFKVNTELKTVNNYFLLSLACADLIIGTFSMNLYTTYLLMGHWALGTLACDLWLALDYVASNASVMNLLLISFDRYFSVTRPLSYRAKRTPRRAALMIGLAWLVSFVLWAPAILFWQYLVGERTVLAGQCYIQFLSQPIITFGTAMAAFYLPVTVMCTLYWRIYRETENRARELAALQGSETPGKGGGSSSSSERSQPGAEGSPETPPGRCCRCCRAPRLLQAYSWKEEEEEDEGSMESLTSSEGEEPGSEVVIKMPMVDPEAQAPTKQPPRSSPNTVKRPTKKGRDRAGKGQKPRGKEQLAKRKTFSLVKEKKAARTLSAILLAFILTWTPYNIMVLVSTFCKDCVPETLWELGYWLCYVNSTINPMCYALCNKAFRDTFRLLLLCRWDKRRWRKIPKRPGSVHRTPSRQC
How it was run: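 Compounds were tested at 15 concentrations in three independent runs. Dye-loaded CHRM1-CHO cells were exposed 5 min at room temperature before stimulation by acetylcholine added at 50nM. Intracellular calcium was read kinetically on FDSS for 3 min.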

[15] = biological target: Muscarinic acetylcholine receptor M1 (Homo sapiens) (UniProt P11229); assay: Cholinergic receptor muscarinic 1 (CHRM1) small molecule agonists, cell-based qHTS assay (AID 1963589); conditions: CHRM1-CHO cells, agonist mode, calcium flux fluorescence; series mostly up to 76.8 µM; further: nearly all actives have a fitted effect of over 35% in size
How it was run: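 Calcium flux read-out: kinetic fluorescence at 1 sec intervals after pin-tool compound addition to dye-loaded CHRM1-CHO cells (human M1). Agonist mode; 15 concentrations tested in triplicate independent runs.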

[16] = cAMP Responsive Elements (CRE) small molecule agonists, cell-based qHTS assay (AID 1963590); conditions: CRE-bla HEK293T, beta-lactamase FRET ratio, 3 h; series mostly up to 92.4 µM
How it was run: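 Beta-lactamase reporter readout: LiveBLAzer B/G FRET substrate, 2 h at room temperature, added after 3 h compound treatment of CRE-bla HEK 293T cells at 37 C/5% CO2.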

[17] = cAMP Responsive Elements (CRE) small molecule antagonists, cell-based qHTS assay (AID 1963591; active means well fitted inhibition curve with a large enough effect in the signal ratio in the repeat runs, not every such curve was filed as active; the % refers to the signal ratio); conditions: CRE-bla HEK293T, beta-lactamase FRET ratio; series mostly up to 92.4 µM
How it was run: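 HEK293T CRE-bla; 18 h preincubation; compound pin-transfer; NKH477 0.25 uM final, 3 h, 37 C; LiveBLAzer FRET substrate 2 h RT.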

[18] = biological target: D(2) dopamine receptor (Homo sapiens) (UniProt P14416); assay: Dopamine D2 receptor (DRD2) small molecule agonists, cell-based qHTS assay (AID 1963594); conditions: HEK293-DRD2 cAMP HTRF, agonist mode, 30 min; series mostly up to 92.4 µM; further: nearly all actives have a fitted effect of over 35% in size
Sequence of D(2) dopamine receptor (Homo sapiens) (P14416 whole entry, looked up): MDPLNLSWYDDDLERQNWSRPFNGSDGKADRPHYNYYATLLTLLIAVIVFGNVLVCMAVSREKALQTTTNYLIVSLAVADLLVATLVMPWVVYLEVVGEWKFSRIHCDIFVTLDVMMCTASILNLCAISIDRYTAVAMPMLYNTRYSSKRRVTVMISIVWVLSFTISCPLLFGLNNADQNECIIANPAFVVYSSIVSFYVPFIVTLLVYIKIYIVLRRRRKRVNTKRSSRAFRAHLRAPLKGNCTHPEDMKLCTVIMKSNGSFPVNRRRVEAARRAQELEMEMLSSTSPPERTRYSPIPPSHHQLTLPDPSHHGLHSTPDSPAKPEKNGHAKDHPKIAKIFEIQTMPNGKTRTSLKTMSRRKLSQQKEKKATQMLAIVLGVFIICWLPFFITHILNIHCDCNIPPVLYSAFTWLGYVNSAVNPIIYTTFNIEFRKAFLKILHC
How it was run: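 HEK293 cells stably expressing DRD2 were cultured 24 h at 37 C, then given Ro20-1724 (0.1 mM final) and compounds for 10 min at room temperature. NKH477 (200nM) was then added for 30 min. cAMP was read by HTRF.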

[19] = biological target: D(2) dopamine receptor (Homo sapiens) (UniProt P14416); assay: Dopamine D2 receptor (DRD2) small molecule antagonists, cell-based qHTS assay (AID 1963595; active means well fitted inhibition curve with a large enough effect in the signal ratio in the repeat runs, with a control signal flat; the % refers to the signal ratio); conditions: HEK293-DRD2 cAMP HTRF antagonist mode; series mostly up to 92.4 µM
How it was run: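 Cells were plated and grown for 24 h at 37 °C. Ro20-1724 (0.1 mM final) went in first, then compound for 10 min. NKH477 (200 nM) with quinpirole (12 nM) followed for 30 min at RT, then HTRF detection reagents for 1 h.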

[20] = biological target: Beta-2 adrenergic receptor (Homo sapiens) (UniProt P07550); assay: Adrenergic beta2 receptor (ADRB2) small molecule antagonists, cell-based qHTS assay (AID 1963592); conditions: CHO-ADRB2 cells, isoproterenol-stimulated cAMP HTRF ratio, 0.5 h; series mostly up to 92.4 µM; further: nearly all actives have a fitted effect of over 50% in size
Sequence of Beta-2 adrenergic receptor (Homo sapiens) (P07550 whole entry, looked up): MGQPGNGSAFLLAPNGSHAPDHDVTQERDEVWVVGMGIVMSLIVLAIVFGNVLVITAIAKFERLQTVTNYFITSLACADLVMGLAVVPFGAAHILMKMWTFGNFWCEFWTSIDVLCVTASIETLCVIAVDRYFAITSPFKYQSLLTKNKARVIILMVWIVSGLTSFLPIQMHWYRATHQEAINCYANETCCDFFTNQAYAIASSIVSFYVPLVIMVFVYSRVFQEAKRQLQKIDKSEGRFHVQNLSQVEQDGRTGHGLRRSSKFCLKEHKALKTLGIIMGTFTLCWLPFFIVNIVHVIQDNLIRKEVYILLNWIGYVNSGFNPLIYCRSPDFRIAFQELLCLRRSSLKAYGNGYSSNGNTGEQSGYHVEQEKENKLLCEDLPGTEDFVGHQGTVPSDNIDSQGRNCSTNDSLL
How it was run: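 Assay format: CHO-ADRB2 cells, 18-20hr seeding at 37C/5% CO2, then compound plus 1nM isoproterenol agonist mix for 0.5hr RT. Homogeneous time-resolved fluorescence cAMP detection after 1hr, expressed as 665/615 nm ratio.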

Measured: Potency

Cn1cccc1
not listed: [19] | [20]
inactive: all other assays above

COc1c(N2C[C@@H]3CCCN[C@@H]3C2)c(F)cc2c(=O)c(C(=O)O)cn(C3CC3)c12
active: [14] 6.5 µM
not listed: [18] | [20]
inactive: all other assays above

CC/C=C\CC/C=C/C(OCC)OCC
active: [2] 61.1 µM
not listed: [17] | [19]
inactive: all other assays above

CC(COC(C)(C)C)OCCCO (stereo not given)
not listed: [17]
inactive: all other assays above

CCCCCCC(=O)OCC
not listed: [20]
inactive: all other assays above

CCOC(=O)Cn1c(=O)sc2cccc(Cl)c21
not listed: [17]
inactive: all other assays above

CCCCCCCCC=O
not listed: [17]
inactive: all other assays above
